High-throughput results (PubChem)
Most compounds without a hit are left out; they make up all but 11% or so of the library.
Tau fibril ThT: qHTS for Inhibitors of Tau Fibril Formation, Thioflavin T Binding | Microtubule-associated protein tau (Homo sapiens), P10636 | recombinant tau K18 P301L, heparin-induced fibrillization, ThT fluorescence | Potency, µM (series often up to 57.4 µM), usual class: inhibitors | hit rate 2.1% among 270,000; further: nearly all actives have a fitted effect of over 55% in size
Target sequence (P10636 561-689 P618L limits assumed): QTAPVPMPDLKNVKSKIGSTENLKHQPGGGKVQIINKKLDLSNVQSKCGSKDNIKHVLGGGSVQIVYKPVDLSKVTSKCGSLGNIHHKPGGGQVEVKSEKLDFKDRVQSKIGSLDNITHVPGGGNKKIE
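Tau K18 P301L fragment (15 uM unlabeled plus 0.24 uM Alexa 594-labeled) in 100 mM sodium acetate pH 7 with compound, fibrillization induced by 20 uM heparin for 6 hr at 37 C. Thioflavin T (30 uM) added, fluorescence read after 1 hr (ex 450, em 510 nm).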
Coupling enz: qHTS Assay for Inhibitors of Fructose-1,6-bisphosphate Aldolase from Giardia Lamblia: Coupling assay counterscreen | hit rate 0.67% among 290,000 | activity change, negative = inhibition, % at 58.2 µM, hits read low | coupling enzyme system counterscreen, AmpLite Red fluorescence; in the data active means activity change below about -30%
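Counterscreen of the coupled detection system alone, without aldolase: glyceraldehyde-3-phosphate coupling enzymes plus AmpLite Red readout. Compounds at 57.5 uM final, 10 min RT preincubation, 20 min RT reaction, fluorescence 525/598 nm.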
Tau fluor cs: Counterscreen qHTS for Inhibitors of Tau Fibril Formation, Fluorescence Polarization; AID 1463, 2008; tau K18 P301L Alexa594 fluorescence, heparin fibrillization; hit rate 0.93% among 280,000; Potency, µM (doses to about 57.7 µM); further: nearly all actives have a fitted effect of over 55% in size
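Human tau K18 P301L (15 uM unlabeled, 0.24 uM Alexa 594-labeled) in 100 mM sodium acetate pH 7 with 20 uM heparin, 6 hr at 37 C. ThT 30 uM added, 1 hr ambient; Alexa 594 FP and total fluorescence read at 555/632 nm.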
Sfp PPTase inh: qHTS Assay for Inhibitors of Bacillus subtilis Sfp phosphopantetheinyl transferase (PPTase); 4'-phosphopantetheinyl transferase ffp (Bacillus subtilis), Q9F4F7; Biochemical Sfp PPTase activity, qHTS; Potency, µM, hits mostly inhibitors; hit rate 3.5% among 310,000; AID 1490, 2009;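 further: the enzyme is Sfp with the accession as filed and its product quenches rhodamine fluorescence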
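Fluorescence-quenching assay with 15 nM Sfp, 5 uM rhodamine-CoA and 12.5 uM BHQ-2-labelled ybbR peptide in pH 7.6 Hepes/MgCl2 buffer. Enzyme was pre-incubated with compound for 15 min at room temperature. Rate was taken from the 30-min fluorescence change (525/598 nm).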
Tau FP inhib: qHTS for Inhibitors of Tau Fibril Formation, Fluorescence Polarization; hit rate 0.39% among 280,000; Microtubule-associated protein tau (Homo sapiens), P10636; K18 P301L tau heparin fibrillization, Alexa594 FP, 6 h; Potency, µM (top dose mostly 57.7 µM), most hits filed as inhibitors; further: nearly all actives have a fitted effect of over 55% in size
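Recombinant K18 P301L […], labeled with Alexa 594 at 0.24 uM over 15 uM unlabeled; heparin inducer 20 uM final; 37 C, 6 hr; FP endpoint.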
G9a block: qHTS Assay for Inhibitors of Histone Lysine Methyltransferase G9a. AID 504332, 2011. Potency, µM (series often up to 102 µM), usual class: inhibitors. G9a H3K9 monomethylation, AlphaScreen, 2 h. hit rate 8.8% among 350,000; further: nearly all actives have a fitted effect of over 75% in size
Target sequence (Q96KQ7 913-1193 limits assumed): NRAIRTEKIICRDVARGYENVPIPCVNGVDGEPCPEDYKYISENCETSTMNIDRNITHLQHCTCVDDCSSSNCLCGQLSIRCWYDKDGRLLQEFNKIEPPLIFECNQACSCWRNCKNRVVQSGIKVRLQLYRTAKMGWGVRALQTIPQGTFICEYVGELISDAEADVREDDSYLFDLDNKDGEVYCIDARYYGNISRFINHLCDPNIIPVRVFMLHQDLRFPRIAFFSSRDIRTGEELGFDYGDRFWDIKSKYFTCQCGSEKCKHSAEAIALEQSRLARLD
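Step 1: enzyme (final 20 nM) with compound, 15 min RT. Step 2: substrate peptide 500 nM and SAM 20 uM, 2 h RT. Step 3: anti-H3K9me1 antibody and AlphaScreen beads, 10 min, then plate read.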
Hits are given with their value; . = inactive; ? = inconclusive; / = no result shown; ! = a repeat was not active; [ ] = dose if it differs, or a comment. Unless noted, the call rests on the fitted dose curve; in most records, active means well fitted curve in the direction sought with a large enough effect; inconclusive means small, poorly fitted or top-dose-only effect, or another doubt; inactive means no such curve, though single readings can be large; an effect the other way counts as inactive or inconclusive.

SMILES	Tau fibril ThT	Coupling enz	Tau fluor cs	Sfp PPTase inh	Tau FP inhib	G9a block
CC1(C)CN(c2ccccc2)N(C(=O)c2ccc(C#N)cc2)C1=O	?	.	.	.	.	.
Cc1ccc(NC2=NCC(=O)N2Cc2ccc3c(c2)OCO3)cc1	.	.	.	.	.	50.1µM
CCCNC(=S)NNC(=O)c1cc(-c2cccnc2)nc2ccccc12	/	/	/	.	/	.[0.501 µM]
CC(C)CCn1c(=S)[nH]c2ncccc2c1=O	.	.	.	.	.	.
COc1ccc(-c2cc(C(F)(F)F)nc(SCC(=O)NCCc3ccc(OC)c(OC)c3)n2)cc1	.	/	.	/	.	.
COc1ccc(S(=O)(=O)N2CCN(Cc3ccco3)CC2)cc1	/	.	/	?	/	11µM
COC(=O)N/N=C\c1c(C)[nH]n(-c2ccccc2)c1=O	.	.	.	.	.	1.78µM
COc1cc(CNC(=O)c2ccc3c(c2)N(C)C(=O)C2CCCCN32)cc(OC)c1OC (centres undefined)	.	/	.	/	.	.
CN(CC(=O)Nc1ccc(N2CCOCC2)cc1)C(=O)CSc1ccc(F)cc1	/	/	/	/	/	13µM
O=c1cc[nH]c(=S)[nH]1	.	.	.	44.7µM	.	.[2.33 µM]
Cc1nc2cccnc2n1-c1cccc(C(=O)NCc2cccc(Cl)c2)c1	.	/	.	/	.	.
CCN(CC)c1cc(C)c2cc(NC(=O)c3ccccc3OC)ccc2n1	?	.	?	.	.	.
Nc1cccc2nsnc12	28µM	.	.	.	?	11µM
CCn1cc(C(=O)N2CCN(c3ccccc3F)CC2)c(=O)c2cc(S(=O)(=O)N(C)C)ccc21	.	/	.	/	.	.
CCOc1ccc(NC(=O)CN2CCN(CC(=O)Nc3ccc(C(N)=O)cc3)CC2)cc1	/	.	/	.	/	50µM
Cn1c(=O)c(Nc2ccc(O)cc2)c2c3c(cccc31)C(=O)c1ccccc1-2	7.9µM	.	14µM[quencher]	.	?	13µM
Nc1ccc(-c2n[nH]c(=O)c3ccccc23)cc1N	?	.	.	14µM	.	8.9µM
CC1CN(C(=S)NC(=O)c2ccc([N+](=O)[O-])cc2)CC(C)O1 (centres undefined)	.	.	.	.	.	40µM
CC1=C(C(=O)NCc2cccc(Br)c2)C2(CCCCC2)OC1=O	.	/	.	/	.	.
O=C(NCC1CCCCC1)c1ccc(F)cc1Cl	/	.	/	.	/	.
O=C1NC(=S)S/C1=C\c1ccc2ccccc2c1	/	.	/	.	/	.
O=C(O)CN1C(=O)/C(=C/c2ccc(SCc3ccccc3)o2)SC1=S	13µM	-55	.	14µM	.	18µM
CN=C1S/C(=C\c2ccc(N3CCOCC3)cc2C)C(=O)N1C	.	.	.	.	.	.
Cc1ccc2c(COC(=O)c3n[nH]c4ccccc34)cc(=O)oc2c1	?	.	.	.	.	?
O=C(O)CN1C(=O)/C(=C\c2cn(CC(=O)N3CCOCC3)c3ccccc23)SC1=S	?	.	.	.	.	?
SMILES	Tau fibril ThT	Coupling enz	Tau fluor cs	Sfp PPTase inh	Tau FP inhib	G9a block
CN(C)c1ccc(C2CC(c3cccc(NS(C)(=O)=O)c3)=NN2C(=O)c2ccccc2)cc1 (centres undefined)	.	.	?	.	?	/
CCOC(=O)c1ccc(NC(=O)N2CC3CCCN3c3ccccc32)cc1 (centres undefined)	?	/	?	/	.	10µM
COc1cccc(-c2ccc3c(N)c(C(=O)c4ccc(Cl)cc4)sc3n2)c1	4.5µM	/	2.8µM[quencher]	/	?	.
O=C(O)c1ccccc1Nc1ccc([N+](=O)[O-])cc1	10µM	.	.	.	.	?
CC(=O)N1CCN(C(=S)c2ccc(N(C)C)cc2)CC1	.	.	.	35µM	.	7.1µM
CCCCCc1cc(=O)oc2c(C(CCN3CCCCC3)c3ccc4c(c3)OCO4)c(OC)cc(OC)c12 (centres undefined)	.	.	.	56µM	.	.[12.7 µM]
COCCCNC(=S)Nc1cccc(S(=O)(=O)NC2=NCCC2)c1	.	.	.	.	.	.
CCN1C(C)=C(C)S/C1=C1\SC(=S)N(N)C1=O	?	.	.	20µM	.	/
CC(=O)N1CCN(c2ccc(NC(=O)c3cccc(C)c3)cc2)CC1	/	.	/	.	/	/
CC(C)NC(=O)Nc1cccs1	.	.	.	79µM	.	14µM
COc1ccc2[nH]c(C)c(CCNC(=S)Nc3ccccc3OC)c2c1	?	.	?	.	.	56.2µM
CCOC(=O)c1c2c([nH]c(=S)c1C#N)CCCC2	?	.	.	40µM	.	/
CN(C)S(=O)(=O)c1ccc(NC(=O)/C=C/c2ccccc2Cl)cc1	.	.	?	.	?	.
CCNc1ncc2nc(-c3cccs3)c(=O)n(Cc3cccs3)c2n1	/	.	/	.	/	.[0.501 µM]
Oc1cc2c(cc1O)C(c1ccccc1)CNCC2 (centres undefined)	?	.	?	79µM!	?	6.7µM
CC1CCN(C(=O)Cn2cc(SCc3cccc(F)c3)c3ccccc32)CC1	?	/	.	/	.	.
Cc1cc(C)n2nc(SCC(=O)c3cc(C)n(-c4cc(C)on4)c3C)nc2n1	?	.	.	?	.	50µM
CCCc1cc(=O)[nH]c(SCC(=O)Nc2ccc([N+](=O)[O-])cc2C#N)n1	14µM	.	?	.	.	.
COC(=O)c1[nH]c(C)c(/C(O)=C2\C(=O)C(=O)N(CCN(C)C)C2c2ccccc2OC)c1C (centres undefined)	.	.	.	.	.	?
O=C(NNC(=S)NC(=O)c1cccnc1)c1ccc(F)cc1	.	.	.	.	.	/
COCCn1c(C)cc(C(=O)CSc2nncn2-c2ccccc2)c1C	.	.	.	.	.	50µM
CCCCC(=O)Nc1nnn(CCC)n1	.	.	.	.	.	.[12.7 µM]
COc1cccc(C2C=C(c3ccc(Br)s3)Nc3ncnn32)c1OC (centres undefined)	.	.	.	?	.	28µM
COc1ccc(C(=O)OCC(=O)Nc2ccc(N3CCOCC3)cc2)cc1	/	/	/	/	/	.[12.7 µM]
